Test results: PubChem BioAssay AID1159580 (chemical genetic matrix, 2015)
Several values for one entry are separate records, joined by “and”; a condition that tells them apart may be missing. Equal values may be shown once. The campaign covered roughly 5,500 compounds. About 2,000 (36%) were called active. Not shown: some 18% with an inconclusive outcome. Rule as the data show it: active = normalized growth mostly below about 0.91 (no sharp cut-off); inconclusive = no clear call, values can overlap the other calls; inactive = mostly above about 0.92. The list shows a part of the results.

Experiment: chemical genetic growth profiling, strain panel (AID 1159580);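 also: tested at 20 µM; growth read once vehicle control cultures reached saturation at 30 °C; 1 = growth at the plate median or of vehicle wells; lower values mean less growth of the strain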
Details: S. cerevisiae deletion strains, growth OD

Measured: normalized growth

O=C(O)c1cc(=O)c2cccc(O)c2[nH]1
inactive: locus YAL013W, strain DEP1, stronger effect = lower value 0.999 | locus YAL021C, strain ccr4, stronger effect = lower value 0.995 | locus YAL026C, strain drs2, stronger effect = lower value 1.03 | locus YAL030W, strain snc1, stronger effect = lower value 1.01 | locus YBL061C, strain skt5, stronger effect = lower value 1.02 | locus YBR009C, strain hhf1, stronger effect = lower value 1 | locus YBR021W, strain FUR4, stronger effect = lower value 1.03 | locus YBR023C, strain chs3, stronger effect = lower value 1.03 | locus YBR171W, strain sec66, stronger effect = lower value 1.03 | locus YBR229C, strain ROT2, stronger effect = lower value 0.999 | locus YBR231C, strain swc5, stronger effect = lower value 1.01 | locus YBR279W, strain paf1, stronger effect = lower value 0.984 | locus YCL011C, strain gbp2, stronger effect = lower value 1.02 | locus YCL016C, strain dcc1, stronger effect = lower value 1.05 | locus YCL029C, strain bik1, stronger effect = lower value 0.953 | locus YCL061C, strain MRC1, stronger effect = lower value 1.02 | locus YCL069W, strain vba3, stronger effect = lower value 1.01 | locus YCR088W, strain abp1, stronger effect = lower value 1.02 | locus YDL005C, strain med2, stronger effect = lower value 1.01 | locus YDL035C, strain GPR1, stronger effect = lower value 1.02 | locus YDL040C, strain nat1, stronger effect = lower value 1 | locus YDL074C, strain BRE1, stronger effect = lower value 0.995 | locus YDL101C, strain DUN1, stronger effect = lower value 0.988 | locus YDL134C, strain PPH21, stronger effect = lower value 1.01 | locus YDL185W, strain tfp1, stronger effect = lower value 0.959 | locus YDL192W, strain arf1, stronger effect = lower value 0.985 | locus YDR001C, strain nth1, stronger effect = lower value 1.01 | locus YDR069C, strain doa4, stronger effect = lower value 1.03 | locus YDR101C, strain arx1, stronger effect = lower value 0.977 | locus YDR137W, strain rgp1, stronger effect = lower value 1.01 | locus YDR150W, strain NUM1, stronger effect = lower value 0.97 | locus YDR159W, strain sac3, stronger effect = lower value 0.981 | locus YDR162C, strain NBP2, stronger effect = lower value 1 | locus YDR195W, strain ref2 1 | locus YDR297W, strain sur2, stronger effect = lower value 1.01 | locus YDR318W, strain mcm21, stronger effect = lower value 0.981 | locus YDR334W, strain swr1, stronger effect = lower value 1.02 | locus YDR335W, strain msn5, stronger effect = lower value 1.04 | locus YDR388W, stronger effect = lower value 0.995 | locus YDR392W, strain spt3, stronger effect = lower value 1.08 | locus YDR502C, strain sam2, stronger effect = lower value 0.985 | locus YEL003W, strain gim4, stronger effect = lower value 1.01 | locus YEL037C, strain rad23, stronger effect = lower value 1.01 | locus YEL061C, strain CIN8 (second series), stronger effect = lower value 1.02 | locus YEL061C, strain CIN8, stronger effect = lower value 0.993 | locus YER015W, strain faa2, stronger effect = lower value 1.02 | locus YER016W, strain bim1, stronger effect = lower value 1.04 | locus YER110C, stronger effect = lower value 0.974 | locus YER111C, strain swi4, stronger effect = lower value 1.01 | locus YER155C, strain BEM2 (second series), stronger effect = lower value 1.03 | locus YER155C, strain BEM2, stronger effect = lower value 0.998 | locus YER167W, strain BCK2, stronger effect = lower value 0.994 | locus YFR010W, strain ubp6, stronger effect = lower value 1.01 | locus YGL078C, strain dbp3, stronger effect = lower value 0.987 | locus YGL086W, strain mad1, stronger effect = lower value 0.993 | locus YGL167C, strain pmr1, stronger effect = lower value 1.01 | locus YGL173C, strain kem1, stronger effect = lower value 1.01 | locus YGL227W, strain vid30, stronger effect = lower value 1.01 | locus YGL240W, strain doc1, stronger effect = lower value 0.999 | locus YGL248W, strain PDE1, stronger effect = lower value 0.991 | locus YGL253W, strain hxk2, stronger effect = lower value 1.03 | locus YGR078C, strain PAC10, stronger effect = lower value 0.98 | locus YGR135W, strain pre9, stronger effect = lower value 0.986 | locus YGR229C, strain SMI1, stronger effect = lower value 1.02 | locus YGR252W, strain gcn5, stronger effect = lower value 1.15 | locus YHR013C, strain ard1, stronger effect = lower value 1.01 | locus YHR027C, strain rpn1, stronger effect = lower value 1.03 | locus YHR030C, strain SLT2, stronger effect = lower value 0.985 and 0.961 | locus YHR079C, strain IRE1 (second series), stronger effect = lower value 0.985 | locus YHR079C, strain IRE1, stronger effect = lower value 0.962 | locus YHR094C, strain hxt1, stronger effect = lower value 0.964 | locus YHR129C, strain ARP1, stronger effect = lower value 0.987 | locus YHR142W, strain chs7, stronger effect = lower value 1.03 | locus YHR200W, strain rpn10, stronger effect = lower value 0.984 | locus YIL066C, strain RNR3, stronger effect = lower value 0.994 | locus YIL073C, strain SPO22, stronger effect = lower value 0.949 | locus YIL125W, strain kgd1, stronger effect = lower value 0.975 | locus YIR030C, strain dcg1, stronger effect = lower value 0.99 | locus YJL092W, strain hpr5, stronger effect = lower value 1.02 | locus YJL095W, strain BCK1 (second series), stronger effect = lower value 1.03 | locus YJL095W, strain BCK1, stronger effect = lower value 0.982 and 0.975 | locus YJL115W, strain asf1, stronger effect = lower value 1.01 | locus YJL129C, strain trk1, stronger effect = lower value 1.03 | locus YJL134W, strain LCB3, stronger effect = lower value 0.992 | locus YJL154C, strain vps35, stronger effect = lower value 1.01 | locus YJL164C, strain tpk1, stronger effect = lower value 1.01 | locus YJL166W, strain qcr8, stronger effect = lower value 0.996 | locus YJL168C, strain set2, stronger effect = lower value 0.981 | locus YJL187C, strain SWE1 (second series), stronger effect = lower value 0.95 | locus YJL187C, strain SWE1, stronger effect = lower value 1.03 | locus YJR043C, strain POL32, stronger effect = lower value 0.987 | locus YJR066W, strain TOR1, stronger effect = lower value 0.928
